Holding throughout (assay): DAPPL (digital affinity profiling via proximity ligation, sequencing); 10 mM Tris-HCl pH 7.5, 50 mM NaCl, 1 mM DTT, 4% glycerol, room temperature, 30 min; GST-TFs on glutathione beads, 16-mer random dsDNA library, 0.1% formaldehyde crosslink after washing; high values mean tight binding
For assay [1], the target named is T1, FLI1 (Homo sapiens, UniProt Q01543 1-452).
T1 sequence: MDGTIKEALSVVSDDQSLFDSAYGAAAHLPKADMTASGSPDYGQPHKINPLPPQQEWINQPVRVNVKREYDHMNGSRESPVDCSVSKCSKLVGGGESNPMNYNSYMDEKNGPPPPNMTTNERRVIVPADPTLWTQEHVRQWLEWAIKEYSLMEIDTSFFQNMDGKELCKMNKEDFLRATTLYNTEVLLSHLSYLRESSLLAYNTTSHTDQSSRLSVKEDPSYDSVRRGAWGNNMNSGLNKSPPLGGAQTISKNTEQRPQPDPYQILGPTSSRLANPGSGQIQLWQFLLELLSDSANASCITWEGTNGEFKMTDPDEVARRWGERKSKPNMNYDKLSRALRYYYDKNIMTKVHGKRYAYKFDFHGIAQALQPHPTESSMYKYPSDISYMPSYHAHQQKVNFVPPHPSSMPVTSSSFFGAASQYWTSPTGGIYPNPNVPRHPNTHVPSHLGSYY
As to conditions: protein: recombinant; tags: N-terminal GST; dsDNA, one strand shown. A digest of the protocol:
(§1)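 Sequencing on an Illumina NextSeq500 followed washing, crosslinking with 0.1% formaldehyde, proximity ligation (BsaI/T4 ligase, 1 h, 37 °C) and PCR amplification of pools that had been incubated for 30 min at room temperature with 200 nmole of a random double-stranded 16-mer DNA library in Tris/NaCl/DTT/glycerol buffer. Each pool held DNA-barcoded human transcription factors, expressed in yeast as GST fusions and captured on glutathione beads, plus a tag-only sample. Binding signal is a hexamer's read frequency for a factor divided by its frequency in the tag-only sample.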

Assay [2] addresses T2, ELK1 (Homo sapiens, UniProt P19419 1-428).
T2 sequence: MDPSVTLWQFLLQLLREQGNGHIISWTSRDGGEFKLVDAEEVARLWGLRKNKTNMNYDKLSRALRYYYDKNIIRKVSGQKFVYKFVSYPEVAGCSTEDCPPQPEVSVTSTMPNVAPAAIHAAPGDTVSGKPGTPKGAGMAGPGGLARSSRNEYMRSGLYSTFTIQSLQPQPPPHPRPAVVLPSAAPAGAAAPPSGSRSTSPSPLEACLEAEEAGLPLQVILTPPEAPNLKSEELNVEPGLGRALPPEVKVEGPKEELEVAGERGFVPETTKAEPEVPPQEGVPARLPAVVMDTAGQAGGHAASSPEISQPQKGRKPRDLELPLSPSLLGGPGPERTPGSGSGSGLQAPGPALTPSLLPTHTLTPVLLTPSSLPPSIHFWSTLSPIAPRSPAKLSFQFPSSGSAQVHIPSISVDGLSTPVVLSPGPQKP
The following applies: protein: recombinant; tags: N-terminal GST; dsDNA, one strand shown. The gist of the method:
as §1

Assay [3] has as its target T3, GABPA (Homo sapiens, UniProt Q06546 1-454).
T3 sequence: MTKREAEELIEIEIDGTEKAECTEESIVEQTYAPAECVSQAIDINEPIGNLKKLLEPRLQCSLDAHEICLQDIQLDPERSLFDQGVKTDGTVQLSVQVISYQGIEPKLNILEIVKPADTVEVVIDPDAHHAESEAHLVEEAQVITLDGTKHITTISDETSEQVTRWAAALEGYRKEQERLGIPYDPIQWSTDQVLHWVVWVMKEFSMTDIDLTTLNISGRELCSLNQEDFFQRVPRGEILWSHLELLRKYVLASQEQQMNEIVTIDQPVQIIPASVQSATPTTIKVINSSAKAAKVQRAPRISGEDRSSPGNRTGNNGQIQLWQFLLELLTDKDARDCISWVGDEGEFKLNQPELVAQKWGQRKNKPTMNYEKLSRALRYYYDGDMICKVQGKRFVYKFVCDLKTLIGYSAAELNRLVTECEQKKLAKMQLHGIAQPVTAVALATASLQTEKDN
As to conditions: protein: recombinant; tags: N-terminal GST; dsDNA, one strand shown. A digest of the protocol:
as §1

In assay [4] the target is T4, ERG (Homo sapiens, UniProt P11308 1-479).
T4 sequence: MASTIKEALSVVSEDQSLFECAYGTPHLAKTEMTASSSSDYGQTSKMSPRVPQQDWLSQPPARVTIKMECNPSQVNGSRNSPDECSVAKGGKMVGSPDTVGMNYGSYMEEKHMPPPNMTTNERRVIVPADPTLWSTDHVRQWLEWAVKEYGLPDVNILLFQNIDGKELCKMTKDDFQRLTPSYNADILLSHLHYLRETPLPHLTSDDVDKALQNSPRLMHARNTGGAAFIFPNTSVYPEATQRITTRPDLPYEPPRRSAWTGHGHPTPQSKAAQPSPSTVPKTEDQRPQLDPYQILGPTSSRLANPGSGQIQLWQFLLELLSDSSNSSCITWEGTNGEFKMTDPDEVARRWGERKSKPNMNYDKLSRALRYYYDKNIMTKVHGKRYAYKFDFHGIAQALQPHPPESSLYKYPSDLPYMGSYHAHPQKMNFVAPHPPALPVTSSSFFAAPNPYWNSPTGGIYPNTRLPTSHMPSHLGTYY
As to conditions: protein: recombinant; tags: N-terminal GST; dsDNA, one strand shown. A digest of the protocol:
as §1

Assay [5] concerns the target ELF1 (Homo sapiens, UniProt P32519 1-619). As to conditions: protein: recombinant; tags: N-terminal GST; dsDNA, one strand shown. The gist of the method: as §1
Assay [6] has as its target T5, EHF (Homo sapiens, UniProt Q9NZC4 1-300).
T5 sequence: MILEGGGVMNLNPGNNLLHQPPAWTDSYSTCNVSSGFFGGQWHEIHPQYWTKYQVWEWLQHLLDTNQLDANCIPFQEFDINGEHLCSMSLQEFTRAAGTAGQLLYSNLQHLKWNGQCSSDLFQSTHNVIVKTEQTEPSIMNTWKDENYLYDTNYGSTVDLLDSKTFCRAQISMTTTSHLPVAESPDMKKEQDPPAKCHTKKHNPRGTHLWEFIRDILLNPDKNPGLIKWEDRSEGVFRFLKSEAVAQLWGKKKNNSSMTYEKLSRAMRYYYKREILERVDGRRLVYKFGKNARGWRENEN
The following applies: protein: recombinant; tags: N-terminal GST; dsDNA, one strand shown. The gist of the method:
as §1

The target of assay [7] is SPI1 (Homo sapiens, UniProt P17947 1-270). As to conditions: protein: recombinant; tags: N-terminal GST; dsDNA, one strand shown. A digest of the protocol: as §1
Assay [8] has as its target SPIB (Homo sapiens, UniProt Q01892 1-262). The following applies: protein: recombinant; tags: N-terminal GST; dsDNA, one strand shown. The gist of the method: as §1
The target of assay [9] is T6, ELK3 (Homo sapiens, UniProt P41970 1-407).
T6 sequence: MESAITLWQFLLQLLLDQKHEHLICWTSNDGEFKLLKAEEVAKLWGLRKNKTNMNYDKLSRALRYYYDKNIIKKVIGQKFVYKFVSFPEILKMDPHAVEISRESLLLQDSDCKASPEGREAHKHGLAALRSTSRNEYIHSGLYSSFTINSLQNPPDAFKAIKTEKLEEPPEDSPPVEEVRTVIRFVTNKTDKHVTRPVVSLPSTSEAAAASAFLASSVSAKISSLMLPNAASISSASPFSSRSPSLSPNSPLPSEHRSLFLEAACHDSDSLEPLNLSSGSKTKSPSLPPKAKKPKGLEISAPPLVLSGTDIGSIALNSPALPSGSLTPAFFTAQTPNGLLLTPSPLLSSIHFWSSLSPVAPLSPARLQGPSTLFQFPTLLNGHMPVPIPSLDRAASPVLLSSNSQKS
As to conditions: protein: recombinant; tags: N-terminal GST; dsDNA, one strand shown. The gist of the method:
as §1

Assay [10] deals with T7, FEV (Homo sapiens, UniProt Q99581 1-238).
T7 sequence: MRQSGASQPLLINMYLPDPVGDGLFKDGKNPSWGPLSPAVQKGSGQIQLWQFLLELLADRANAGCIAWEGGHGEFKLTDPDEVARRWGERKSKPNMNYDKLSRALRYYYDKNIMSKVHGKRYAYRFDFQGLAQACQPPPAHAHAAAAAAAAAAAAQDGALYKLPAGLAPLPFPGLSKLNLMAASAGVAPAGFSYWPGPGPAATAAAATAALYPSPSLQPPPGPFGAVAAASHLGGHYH
The following applies: protein: recombinant; tags: N-terminal GST; dsDNA, one strand shown. The gist of the method:
as §1

Assay [11] has as its target ETV5 (Homo sapiens, UniProt P41161 1-510). As to conditions: protein: recombinant; tags: N-terminal GST; dsDNA, one strand shown. A digest of the protocol:
as §1

Assay [12] deals with HSF1 (Homo sapiens, UniProt Q00613 1-529). The following applies: protein: recombinant; tags: N-terminal GST; chain copies: 3; dsDNA, one strand shown. A digest of the protocol:
as §1

Assay [13] concerns the target T8, SPIC (Homo sapiens, UniProt Q8N5J4 1-248).
T8 sequence: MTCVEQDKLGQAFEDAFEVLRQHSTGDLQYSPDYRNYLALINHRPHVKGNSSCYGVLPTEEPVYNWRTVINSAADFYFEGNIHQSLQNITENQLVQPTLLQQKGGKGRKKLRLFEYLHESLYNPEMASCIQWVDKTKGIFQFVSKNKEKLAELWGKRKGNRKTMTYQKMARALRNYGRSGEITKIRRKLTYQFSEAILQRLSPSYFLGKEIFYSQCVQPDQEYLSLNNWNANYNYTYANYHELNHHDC
The following applies: protein: recombinant; tags: N-terminal GST; dsDNA, one strand shown. The gist of the method: as §1

The target of assay [14] is ELF4 (Homo sapiens, UniProt Q99607 1-663). The following applies: protein: recombinant; tags: N-terminal GST; dsDNA, one strand shown. The gist of the method: as §1
ELF4, sequence (Q99607 whole entry): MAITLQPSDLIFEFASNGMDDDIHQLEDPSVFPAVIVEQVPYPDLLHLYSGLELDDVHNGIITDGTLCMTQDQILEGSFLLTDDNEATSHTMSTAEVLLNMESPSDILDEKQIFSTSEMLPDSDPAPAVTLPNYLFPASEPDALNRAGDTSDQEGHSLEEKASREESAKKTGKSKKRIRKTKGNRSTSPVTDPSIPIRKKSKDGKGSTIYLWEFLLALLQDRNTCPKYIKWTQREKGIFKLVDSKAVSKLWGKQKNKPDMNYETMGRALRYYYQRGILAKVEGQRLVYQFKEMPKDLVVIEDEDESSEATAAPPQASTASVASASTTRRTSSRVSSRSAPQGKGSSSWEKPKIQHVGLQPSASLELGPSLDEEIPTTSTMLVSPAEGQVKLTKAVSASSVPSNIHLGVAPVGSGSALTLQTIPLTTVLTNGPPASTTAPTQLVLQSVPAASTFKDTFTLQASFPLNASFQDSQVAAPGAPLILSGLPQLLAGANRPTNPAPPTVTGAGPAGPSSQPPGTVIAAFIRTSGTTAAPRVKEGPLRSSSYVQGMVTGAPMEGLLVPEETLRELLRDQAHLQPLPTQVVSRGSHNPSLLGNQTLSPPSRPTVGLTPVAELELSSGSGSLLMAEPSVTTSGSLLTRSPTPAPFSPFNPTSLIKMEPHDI
Assay [15] has as its target T9, ELK4 (Homo sapiens, UniProt P28324-2 1-405).
T9 sequence: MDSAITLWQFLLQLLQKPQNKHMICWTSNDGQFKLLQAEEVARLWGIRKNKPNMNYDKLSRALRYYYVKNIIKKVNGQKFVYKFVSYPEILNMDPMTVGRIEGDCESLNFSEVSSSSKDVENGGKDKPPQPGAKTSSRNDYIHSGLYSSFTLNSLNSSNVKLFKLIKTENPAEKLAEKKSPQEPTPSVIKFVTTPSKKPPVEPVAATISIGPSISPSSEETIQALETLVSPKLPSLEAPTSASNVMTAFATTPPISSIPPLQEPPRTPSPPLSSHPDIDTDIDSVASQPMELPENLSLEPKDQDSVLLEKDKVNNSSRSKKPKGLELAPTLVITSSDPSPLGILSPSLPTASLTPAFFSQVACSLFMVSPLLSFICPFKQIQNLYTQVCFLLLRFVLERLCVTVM
The following applies: protein: recombinant; tags: N-terminal GST; dsDNA, one strand shown. The gist of the method: as §1

Assay [16] addresses T10, ETV2 (Homo sapiens, UniProt O00321 1-342).
T10 sequence: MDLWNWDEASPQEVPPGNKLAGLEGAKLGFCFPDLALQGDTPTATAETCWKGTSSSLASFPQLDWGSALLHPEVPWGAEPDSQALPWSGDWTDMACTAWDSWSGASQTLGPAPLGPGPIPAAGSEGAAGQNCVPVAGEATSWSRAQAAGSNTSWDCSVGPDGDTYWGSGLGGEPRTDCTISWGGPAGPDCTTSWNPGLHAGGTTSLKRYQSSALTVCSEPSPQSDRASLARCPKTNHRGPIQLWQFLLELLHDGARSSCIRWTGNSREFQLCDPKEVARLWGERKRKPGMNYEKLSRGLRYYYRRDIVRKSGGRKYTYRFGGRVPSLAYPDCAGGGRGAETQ
As to conditions: protein: recombinant; tags: N-terminal GST; dsDNA, one strand shown. A digest of the protocol:
as §1

Assay [17] concerns the target T11, ELF3 (Homo sapiens, UniProt P78545 1-371).
T11 sequence: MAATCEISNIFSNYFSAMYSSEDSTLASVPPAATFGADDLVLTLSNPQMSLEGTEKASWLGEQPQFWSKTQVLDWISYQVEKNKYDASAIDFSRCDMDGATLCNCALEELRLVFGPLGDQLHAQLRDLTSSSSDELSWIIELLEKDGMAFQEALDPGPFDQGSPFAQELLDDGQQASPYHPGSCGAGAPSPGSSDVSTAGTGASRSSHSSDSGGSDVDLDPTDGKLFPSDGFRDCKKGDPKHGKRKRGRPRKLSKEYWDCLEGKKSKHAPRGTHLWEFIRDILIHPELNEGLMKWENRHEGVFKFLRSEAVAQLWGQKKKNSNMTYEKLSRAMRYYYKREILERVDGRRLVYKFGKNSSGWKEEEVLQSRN
As to conditions: protein: recombinant; tags: N-terminal GST; dsDNA, one strand shown. A digest of the protocol:
as §1

For assay [18], the target named is ETV1 (Homo sapiens, UniProt P50549 1-477). The following applies: protein: recombinant; tags: N-terminal GST; dsDNA, one strand shown. The gist of the method:
as §1

The text below walks through data of paper PMC7862700, “An all-to-all approach to the identification of sequence-specific readers for epigenetic DNA modifications on cytosine”.

SPIB, sequence (Q01892 whole entry): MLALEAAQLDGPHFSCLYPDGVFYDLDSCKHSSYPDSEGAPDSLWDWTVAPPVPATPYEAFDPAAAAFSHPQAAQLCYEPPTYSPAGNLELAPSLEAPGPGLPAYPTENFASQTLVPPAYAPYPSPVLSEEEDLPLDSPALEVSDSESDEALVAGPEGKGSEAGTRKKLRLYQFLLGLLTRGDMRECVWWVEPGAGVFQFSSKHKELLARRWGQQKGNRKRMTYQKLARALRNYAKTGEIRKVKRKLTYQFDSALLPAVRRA
HSF1, sequence (Q00613 whole entry): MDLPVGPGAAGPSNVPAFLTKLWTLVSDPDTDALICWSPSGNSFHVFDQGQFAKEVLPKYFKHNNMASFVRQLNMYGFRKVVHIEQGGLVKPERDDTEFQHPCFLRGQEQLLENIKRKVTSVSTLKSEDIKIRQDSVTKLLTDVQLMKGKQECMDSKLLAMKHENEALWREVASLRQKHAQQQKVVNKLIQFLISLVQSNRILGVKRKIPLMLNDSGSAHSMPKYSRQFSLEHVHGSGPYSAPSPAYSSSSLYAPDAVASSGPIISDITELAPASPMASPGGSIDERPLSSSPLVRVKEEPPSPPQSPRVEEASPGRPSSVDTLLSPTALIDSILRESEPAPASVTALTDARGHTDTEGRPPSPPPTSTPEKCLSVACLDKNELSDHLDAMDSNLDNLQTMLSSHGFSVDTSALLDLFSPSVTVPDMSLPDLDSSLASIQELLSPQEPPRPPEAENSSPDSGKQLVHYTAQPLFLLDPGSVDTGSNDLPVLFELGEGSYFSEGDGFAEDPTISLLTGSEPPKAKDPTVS
ETV1, sequence (P50549 whole entry): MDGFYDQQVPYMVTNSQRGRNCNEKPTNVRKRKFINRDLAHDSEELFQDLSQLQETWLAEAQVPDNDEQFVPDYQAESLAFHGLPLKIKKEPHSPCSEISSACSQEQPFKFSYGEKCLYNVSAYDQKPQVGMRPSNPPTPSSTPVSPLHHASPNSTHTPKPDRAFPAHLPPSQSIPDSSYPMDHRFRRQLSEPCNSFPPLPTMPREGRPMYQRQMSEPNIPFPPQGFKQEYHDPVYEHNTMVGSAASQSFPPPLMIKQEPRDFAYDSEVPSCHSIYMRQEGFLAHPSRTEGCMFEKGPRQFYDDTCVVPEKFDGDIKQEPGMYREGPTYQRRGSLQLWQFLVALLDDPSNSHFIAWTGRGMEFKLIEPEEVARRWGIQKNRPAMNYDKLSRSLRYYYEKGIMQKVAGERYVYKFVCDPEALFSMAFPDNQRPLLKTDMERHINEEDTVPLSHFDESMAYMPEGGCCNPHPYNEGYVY
ELF1, sequence (P32519 whole entry): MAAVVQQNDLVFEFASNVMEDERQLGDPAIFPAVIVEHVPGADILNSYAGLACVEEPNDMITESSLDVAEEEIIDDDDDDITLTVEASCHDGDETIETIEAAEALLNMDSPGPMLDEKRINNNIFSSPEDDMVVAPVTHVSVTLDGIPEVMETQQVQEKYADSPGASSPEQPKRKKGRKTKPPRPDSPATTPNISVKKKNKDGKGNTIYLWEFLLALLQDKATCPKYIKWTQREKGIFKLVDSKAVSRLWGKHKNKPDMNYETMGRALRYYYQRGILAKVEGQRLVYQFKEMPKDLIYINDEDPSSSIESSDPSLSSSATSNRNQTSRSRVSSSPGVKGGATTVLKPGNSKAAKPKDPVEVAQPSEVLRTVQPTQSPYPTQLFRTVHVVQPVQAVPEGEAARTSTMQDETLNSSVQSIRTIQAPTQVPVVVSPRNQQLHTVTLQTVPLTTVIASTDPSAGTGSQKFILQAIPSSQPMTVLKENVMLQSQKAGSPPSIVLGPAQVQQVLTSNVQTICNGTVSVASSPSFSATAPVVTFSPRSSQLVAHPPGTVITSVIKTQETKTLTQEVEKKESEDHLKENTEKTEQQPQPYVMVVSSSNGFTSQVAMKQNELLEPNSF
ETV5, sequence (P41161 whole entry): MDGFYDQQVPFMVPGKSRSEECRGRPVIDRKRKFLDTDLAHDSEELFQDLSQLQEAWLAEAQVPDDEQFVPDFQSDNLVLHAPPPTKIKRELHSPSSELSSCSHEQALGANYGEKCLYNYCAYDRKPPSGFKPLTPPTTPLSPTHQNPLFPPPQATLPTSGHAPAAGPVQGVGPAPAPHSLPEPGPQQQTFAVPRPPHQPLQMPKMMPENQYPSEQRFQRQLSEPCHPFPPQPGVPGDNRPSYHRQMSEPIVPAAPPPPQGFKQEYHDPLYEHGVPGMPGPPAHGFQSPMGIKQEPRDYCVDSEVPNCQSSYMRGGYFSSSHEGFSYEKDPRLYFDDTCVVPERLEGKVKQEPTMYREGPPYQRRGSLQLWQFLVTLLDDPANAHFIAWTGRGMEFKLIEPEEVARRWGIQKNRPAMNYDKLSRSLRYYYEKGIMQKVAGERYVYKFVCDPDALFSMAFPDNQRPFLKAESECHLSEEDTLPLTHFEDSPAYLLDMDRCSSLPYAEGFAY

For TGCAAC, the binding signal is 1.27 fold enrichment (6-mer frequency, TF over GST control) in assay [1]; 1.32 fold enrichment (6-mer frequency, TF over GST control) in assay [2]; 1.4 fold enrichment (6-mer frequency, TF over GST control) in assay [3]; 1.41 fold enrichment (6-mer frequency, TF over GST control) in assay [4]; 1.35 fold enrichment (6-mer frequency, TF over GST control) in [5]; 1.36 fold enrichment (6-mer frequency, TF over GST control) in [6]. Besides, the binding signal in assay [7] is 1.28 fold enrichment (6-mer frequency, TF over GST control); in [8] it was 1.34 fold enrichment (6-mer frequency, TF over GST control); in assay [9], 1.43 fold enrichment (6-mer frequency, TF over GST control); in assay [10], 1.39 fold enrichment (6-mer frequency, TF over GST control); in [11], 1.3 fold enrichment (6-mer frequency, TF over GST control); in assay [12], 1.06 fold enrichment (6-mer frequency, TF over GST control). Further, the binding signal in assay [13] is 1.19 fold enrichment (6-mer frequency, TF over GST control); in assay [14], 1.3 fold enrichment (6-mer frequency, TF over GST control); in assay [15], 1.46 fold enrichment (6-mer frequency, TF over GST control); in assay [16], 1.31 fold enrichment (6-mer frequency, TF over GST control); in assay [17] it was 1.42 fold enrichment (6-mer frequency, TF over GST control); in assay [18], 1.4 fold enrichment (6-mer frequency, TF over GST control).
